PD-1 reverse act – reversal of PD-1 mediated T-cell inhibition; primary human CD4 T cells, PD-L1 beads, CellTiter-Glo 96 h; 29,000 tested, under 10 active; activation, % (no concentration beside the values); call rule not given here;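 further: 0% = median vehicle wells and 100% = positive control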
ROS inducer – raises reactive oxygen species in U2OS cancer cells; U2OS ROS induction, H2DCF-DA fluorescence; ROS induction (% of piperlongumine), % at 10 µM; 46,000 tested, 2% active; AID 624156; in the data active means ROS induction above about 79%, passing the limit was not always enough;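 further: 0% = DMSO vehicle median and 100% = reference compound median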
NOMO-1 viab – STK33 inhibitor candidate reducing NOMO-1 cell viability | NOMO-1 AML viability, CellTiter-Glo luminescence, 72 h | inhibition, % (no concentration beside the values) | 37,000 tested, 7.5% active | AID 2330; in the data active means inhibition above about 80%
An asterisk follows results filed as active; ? = inconclusive; · = no result given. Shown is part of a subset that was picked to be rich in hits.

SMILES	PD-1 reverse act	ROS inducer	NOMO-1 viab
Fc1ccc(Nc2nc(Nc3ccc(F)cc3)nc(N3CCCCC3)n2)cc1	·	24	·
C=C(C)C(=O)O[C@H]1[C@H]2C(=C)C(=O)O[C@@H]2C[C@@H](C)[C@@H]2O[C@@H]2C(=O)[C@](C)(O)[C@@H]1OC(C)=O	-20	82*	122*
C[C@@H]1CN([C@@H](C)CO)C(=O)c2cc(NS(=O)(=O)c3ccc(Cl)cc3)ccc2O[C@@H]1CN(C)Cc1ccc(C(F)(F)F)cc1	-2	14	123*
C[C@H]1CN([C@@H](C)CO)C(=O)c2cc(NC(=O)Nc3cccc4ccccc34)ccc2O[C@H]1CN(C)CC1CCCCC1	-1	-2	25
C[C@@H]1CN([C@H](C)CO)C(=O)c2cc(NC(=O)Nc3ccc4c(c3)OCO4)ccc2O[C@@H]1CN(C)Cc1ccc2c(c1)OCO2	1	?	28
C[C@@H]1CN([C@H](C)CO)C(=O)Cc2cc(NC(=O)Nc3ccc4c(c3)OCO4)ccc2O[C@@H]1CN(C)S(=O)(=O)c1ccccc1	·	67	3
CC1CCN(C(=O)Cn2nc(-c3ccc(Cl)cc3)ccc2=O)CC1	·	-4	·
Cc1ccc(S(=O)(=O)Nc2ccc3c(c2)C(=O)N([C@@H](C)CO)C[C@H](C)[C@H](CN(C)Cc2ccc(C(=O)Nc4ccccc4N)cc2)O3)cc1	-1	3	110*
COc1ccc(-n2c(SCC(N)=O)nnc2-c2cccnc2)cc1	0	10	14
O=C(NCc1ccc(-c2cccs2)cc1)C1=Cc2ccccc2OC1	·	-7	·
COC(=O)c1ccc(OC)c(Br)c1	·	7	·
COC(=O)CNC(=O)c1cn(-c2ccccc2)nc1-c1cc2ccccc2oc1=O	·	·	111*
O=C(c1ccc(Cl)c(Cl)c1)N1CCc2ccccc21	·	-4	·
O=C(CCCn1ncn2c(cc3occc32)c1=O)NCCc1ccccc1	·	8	·
CCn1cc(C(=O)NCCC(C)C)c2cc(OC)c(OC)cc2c1=O	·	-6	·
O=C(O)CCC(=O)Nc1ccc(Cc2ccncc2)cc1	1	-14	-16
C[C@@H]1CN([C@@H](C)CO)C(=O)c2cccc(NC(=O)NC3CCCCC3)c2O[C@H]1CN(C)CC1CCCCC1	-2	11	102*
C[C@@H]1CN([C@H](C)CO)C(=O)c2cccc(NC(=O)Nc3ccc(C(F)(F)F)cc3)c2O[C@@H]1CN(C)C(=O)NC1CCCCC1	-6	38	117*
COc1ccc(C(C)C)cc1S(=O)(=O)Nc1ccccn1	1	-6	-15
CC(=O)N1CCC(N(C(=O)Nc2ccccc2)C(C)C)CC1	·	-4	·
CC1CCC2(NC1)OC1CC3C4CC=C5CC(O[C@@H]6O[C@H](CO)[C@@H](O[C@@H]7O[C@@H](C)[C@H](O)[C@@H](O)[C@H]7O)[C@H](O)[C@H]6O)CCC5(C)C4CCC3(C)C1C2C (some centres undefined)	1	52	7
CCOc1ccc(C(=O)/C=C2/NCCNC2=O)cc1	·	7	·
COc1ccc(CNC(=S)NN)cc1	·	-10	·
C[C@H]1CN([C@@H](C)CO)C(=O)Cc2cc(NC(=O)CCCCCC(=O)Nc3ccccc3N)ccc2O[C@@H]1CN(C)Cc1ccc2c(c1)OCO2	-2	49	34
C[C@@H]1CN([C@@H](C)CO)C(=O)c2cccc(NS(=O)(=O)c3ccc(F)cc3)c2O[C@H]1CN(C)Cc1ccc(-c2ccccc2)cc1	0	?	34
SMILES	PD-1 reverse act	ROS inducer	NOMO-1 viab
CCCS(=O)(=O)N1CCCC(C(=O)NC)C1 (centres undefined)	·	3	·
CCCN1C(=O)C(O)(CC(=O)c2ccc(OC)c([N+](=O)[O-])c2)c2cc(Br)ccc21 (centres undefined)	-12	15	113*
C=CCNc1ncnc2c1c(-c1ccccc1)cn2-c1cccc(C(F)(F)F)c1	·	20	·
C[C@@H]1CN([C@@H](C)CO)C(=O)c2cccc(NS(=O)(=O)c3ccc(F)cc3)c2O[C@@H]1CN(C)Cc1ccc(-c2ccccc2)cc1	-1	64	84*
C[C@@H]1CN([C@H](C)CO)C(=O)c2cc(NC(=O)Cc3cn(C)c4ccccc34)ccc2O[C@@H]1CN(C)Cc1ccccc1	0	6	45
COc1ccc(S(=O)(=O)Nc2cccc3c2O[C@@H](CN(C)Cc2ccc(Oc4ccccc4)cc2)[C@H](C)CN([C@@H](C)CO)C3=O)cc1	1	35	19
CN1CCC(N(C)Cc2ccc(-c3ccccc3[N+](=O)[O-])o2)CC1	-1	2	7
COc1ccc(-n2nnc3c(=O)n(Cc4cccc(C(F)(F)F)c4)cnc32)cc1	·	0	·
N/C(=N/C(=S)Nc1ccccc1)N1CCOCC1	2	-5	8
C[C@@H]1CN([C@@H](C)CO)C(=O)c2cccc(NC(=O)Nc3ccccc3)c2O[C@H]1CN(C)Cc1ccc(Cl)c(Cl)c1	·	?	102*
C[C@H](CO)N1C[C@H](C)[C@@H](CN(C)Cc2ccc(C(=O)Nc3ccccc3N)cc2)Oc2c(NS(=O)(=O)c3ccccc3)cccc2C1=O	2	18	53
C[C@@H]1CN([C@@H](C)CO)C(=O)c2cccc(NC(=O)c3ccc(-c4nccs4)cc3)c2O[C@H]1CN(C)Cc1ccc(C(F)(F)F)cc1	-4	71	99*
Cc1cc(=O)oc2cc(OC3OC(CO)C(O)C(O)C3O)ccc12 (centres undefined)	1	11	-13
N/C(CS(=O)(=O)Cc1cccc(C(F)(F)F)c1)=N\O	·	-4	·
Cc1cc(NCCN2CCCCC2)c2ccc3ccccc3c2n1	·	13	·
O=c1oc(Cl)c(Cl)c2ccccc12	·	45	119*
COc1ccc(CN(C)C[C@@H]2OCCCC[C@@H](C)Oc3ccc(NS(=O)(=O)c4ccc(OC)cc4)cc3C(=O)N([C@H](C)CO)C[C@@H]2C)cc1	1	172*	15
CCc1cc(C)cc(OCCn2cc(C=C3C(=O)NC(=O)NC3=O)c3ccccc32)c1	-23	26	122*
C[C@H]1CN([C@@H](C)CO)C(=O)Cc2cc(NC(=O)Nc3ccccc3)ccc2O[C@H]1CN(C)Cc1ccc(Oc2ccccc2)cc1	2	24	54
C[C@H](CO)N1C[C@H](C)[C@H](CN(C)CC2CCCCC2)Oc2ccc(NS(=O)(=O)c3ccc(Cl)cc3)cc2CC1=O	-5	5	97*
Cc1ccccc1OCCn1c(CCCNC(=O)C2CCCCC2)nc2ccccc21	·	18	·
O=C(CC1(O)C(=O)N(Cc2cccc3ccccc23)c2ccccc21)c1ccccn1 (centres undefined)	-7	46	111*
C=CCNC(=O)c1ccc2c(c1)C1C3CCC(C3)C1C(c1ccccc1)N2 (centres undefined)	·	15	·
C=C1C(=O)O[C@H]2C[C@@H](C)[C@@H]3CCC(=O)[C@@]3(C)C[C@H]12	-7	40	117*
C[C@@H]1CN([C@@H](C)CO)C(=O)c2cccc(NC(=O)Nc3ccccc3)c2O[C@@H]1CN(C)Cc1ccc(Oc2ccccc2)cc1	·	87*	62
C[C@H](CO)N1C[C@H](C)[C@H](CN(C)Cc2ccc(Cl)c(Cl)c2)Oc2ccc(NC(=O)Nc3cccc4ccccc34)cc2C1=O	-3	-19	17
